HCMV antiviral: blocks human cytomegalovirus replication | activity change, negative = inhibition, % at 57.5 µM | AID 1259415 | HFF cells, HCMV-luciferase reporter, 72 h; stronger effect = lower value | 410,000 tested, 4.5% active; in the data active means activity change below about -60%; inconclusive means no clear call, values can overlap the other calls; inactive means above about -39%
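HFF cells seeded 16 h at 37C, treated with compounds, infected with luciferase-reporter HCMV at MOI 1 PFU/cell; luciferase read at 72 h post infection, normalized to buffer-only and Salinomycin controls.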
Vaccinia mCherry: vaccinia inhibition (mCherry reporter); Vaccinia virus mCherry reporter infection, fluorescence; Potency, µM (titrated, usually from 36.5 µM), inactives show at the highest dose activity change, negative = inhibition, usual class: inhibitors; 310,000 tested, 0.63% active; AID 720579; calls by dose curve; tested in A549 cells; further: potency means the concentration at half of the fitted maximal effect; nearly all actives have a fitted effect of over 35% in size
Vaccinia Venus: inhibitors of vaccinia virus (Venus reporter) | Vaccinia virus Venus reporter expression, fluorescence | Potency, µM (top dose mostly 36.5 µM), without a hit: top-dose activity change, negative = inhibition, usual class: inhibitors | 330,000 tested, 0.46% active | AID 720580; calls by dose curve; tested in A549 cells; further: potency means the concentration at half of the fitted maximal effect; nearly all actives have a fitted effect of over 30% in size
Sm TGR block: S. mansoni TGR enzyme inhibition | Q962Y6 | purified TGR, DTNB reduction, TNB absorbance 405 nm | Potency, µM (highest dose often 114 µM), without a hit: at the highest dose activity change, negative = inhibition, most hits filed as inhibitors | 360,000 tested, 3% active; further: potency means the concentration at half of the fitted maximal effect; nearly all actives have a fitted effect of over 60% in size
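TGR 20 nM + NADPH 100 uM (dispensed conc.), cpd preinc 15 min RT; start with NADPH (500 uM addition) then DTNB (15 mM addition). Kinetic TNB absorbance, 405 nm filter. Four-parameter Hill fit across titration.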
FMDV inh: blocks foot and mouth disease virus; FMDV antiviral cell-based qHTS; Potency, µM (highest dose often 57.9 µM), inactives show at the highest dose activity change, negative = inhibition, most hits filed as inhibitors; 410,000 tested, 1.2% active; calls by dose curve; tested in HEK293T cells; further: read-out not given here; potency means the concentration at half of the fitted maximal effect; nearly all actives have a fitted effect of over 45% in size
HCV inh: HCV inhibition | Huh7.5.1 HCVcc-Cre infection, luciferase reporter, 44 h | Potency, µM (titrated, usually from 41.8 µM), for inactives: top-dose activity change, negative = inhibition, actives largely listed as inhibitors | 340,000 tested, 3.4% active | AID 651820; further: potency means the concentration at half of the fitted maximal effect
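Whole-lifecycle infectious HCVcc-Cre system; cells 1,000/well, compound then virus (~0.5 moi) added 4 h after plating, 44 h culture. Luciferase read 15 sec following 15 min substrate incubation, room temp.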
The depositor's hits bear a star; [ ] = remark or other dose. Rows were chosen to be rich in hits. Some 9.3% of all compounds tested hit in one or more screens of this group. Unless noted, the call rests on the fitted dose curve; in most records, active means well fitted curve in the direction sought with a large enough effect; inconclusive means small, poorly fitted or top-dose-only effect, or another doubt; inactive means no such curve, though single readings can be large; an effect the other way counts as inactive or inconclusive. On the % scale 0 is the no-effect control and ±100 the full control effect.

For O=C(CC1Sc2ccccc2NC1=O)NNC(=O)Nc1ccc(Cl)cc1 (configuration not stated) the results were HCMV antiviral 13, Vaccinia mCherry inactive, Vaccinia Venus -20%, Sm TGR block 10%, FMDV inh -9% and HCV inh 4%.
For O=C(Cc1csc(Nc2nc(=S)[nH]c3ccccc23)n1)N1CCN(c2cccc(Cl)c2)CC1 the results were HCMV antiviral 83, Vaccinia mCherry inactive, Vaccinia Venus -7%, Sm TGR block 2%, FMDV inh -22% and HCV inh 11µM*.
Screening CCOc1ccc(-c2nnc(SCC(=O)Nc3ccc4c(c3)c3ccccc3n4CC)n2N)cc1 returned HCMV antiviral -61*, Sm TGR block 6%, FMDV inh -23% and HCV inh 4µM*.
Oc1ccc(NCc2ccccc2OCc2ccc(Cl)cc2)cc1 was read as HCMV antiviral -72*, Vaccinia mCherry 2%[7.34 µM], Vaccinia Venus -9%[7.34 µM], Sm TGR block 45µM* and FMDV inh -10%.
`COc1ccc(NC(=O)CN(C)CC(=O)Nc2ccc(N3CCOCC3)cc2)c([N+](=O)[O-])c1` gave HCMV antiviral -16, Vaccinia mCherry -7%, Vaccinia Venus -14%, Sm TGR block -5%, FMDV inh -12% and HCV inh -3%.
Cc1ccc(-n2nc3c(=O)n(C(C)C(=O)NCc4ccccc4C)nc(C)c3c2C)cc1 (configuration not stated) was read as HCMV antiviral 0, Vaccinia mCherry -4%, Vaccinia Venus -16%, Sm TGR block -2% and FMDV inh inconclusive.
CC(C)c1ccccc1N=C1SCCN1C1CCS(=O)(=O)C1 (configuration not stated) was read as HCMV antiviral 1, Vaccinia mCherry -16%, Vaccinia Venus -5%, Sm TGR block 1%, FMDV inh -25% and HCV inh 14%.
`CN1CC(c2ccccn2)C2(SC(=S)N(Cc3ccccc3)C2=O)C12C(=O)Nc1ccccc12` (configuration not stated) gave HCMV antiviral -15, Vaccinia mCherry inconclusive, Vaccinia Venus -29%, Sm TGR block 14% and FMDV inh -14%.
`COC(=O)c1cccc(C(=O)N2CCCC(C(=O)c3ccccc3OC)C2)c1` (configuration not stated) gave HCMV antiviral inconclusive, Vaccinia mCherry -8%, Vaccinia Venus 4%, Sm TGR block -7%, FMDV inh 0% and HCV inh -8%.
`COc1cccc(NC(=O)c2ccc3c(c2)N(C)CCS3)c1` gave HCMV antiviral -37, Vaccinia mCherry inconclusive, Vaccinia Venus -23%, Sm TGR block 1%, FMDV inh 12% and HCV inh 10µM*.
Nc1nonc1-n1nnc(C(=O)N/N=C/c2ccccc2)c1CN1CCc2ccccc21 was read as HCMV antiviral -3, Vaccinia mCherry inconclusive, Vaccinia Venus 6%, Sm TGR block -7%, FMDV inh 8% and HCV inh 7%.
Screening COc1cccc(NC(=O)c2cnn(-c3ccccc3)c2-n2cccc2)c1 returned HCMV antiviral -63*, Vaccinia mCherry -7%, Vaccinia Venus -11%, Sm TGR block 6% and FMDV inh -26%.
`CC(C)CC(NC(=O)c1ccc(Cl)cc1)C(=O)OCC(=O)c1ccc2c(c1)NC(=O)CO2` (configuration not stated) gave HCMV antiviral -103*, Vaccinia mCherry inconclusive, Vaccinia Venus inconclusive, Sm TGR block -24%, FMDV inh inconclusive and HCV inh inconclusive.
CC(=O)O[C@H]1CC[C@@]2(C)C(=CC[C@H]3[C@@H]4CC[C@H](C(C)=O)[C@@]4(C)CC[C@@H]32)C1 was read as HCMV antiviral 24, Vaccinia mCherry inactive, Vaccinia Venus -6%, FMDV inh inconclusive and HCV inh 10%.
Cn1c(=O)n(Cc2ccc(Cl)cc2)c(=O)c2c1nc1n2CCN1Cc1ccco1 was read as HCMV antiviral -86*, Sm TGR block -2%, FMDV inh inconclusive and HCV inh 16µM*.

High-throughput results as filed in PubChem.
